Bioassay records: PubChem BioAssay, National Center for Advancing Translational Sciences (NCATS)
Shiga toxin inh: inhibitors of Shiga toxin in Vero cells | Vero cells, Shiga toxin protein synthesis inhibition reporter | inhibition, % at 38.7 µM | hit rate 9.2% among 290,000 | AID 2315; in the data active means inhibition mostly above about 28%, no sharp cut-off; inactive means mostly below about 43%; further: 0% is about no effect
AmpC detergent: inhibitors of E. coli AmpC beta-lactamase with detergent; Potency, µM (titrated, usually from 114 µM), for the others: top-dose activity change, negative = inhibition, actives largely listed as inhibitors; P00811; hit rate 0.041% among 370,000; AmpC hydrolysis of nitrocefin, absorbance 480 nm, 0.01% Triton;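 further: potency means the concentration at half of the fitted maximal effect; 0% = no-compound wells and -100% = no-enzyme wells; nearly all actives have a fitted effect of over 25% in size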
Target sequence (P00811 whole entry, looked up): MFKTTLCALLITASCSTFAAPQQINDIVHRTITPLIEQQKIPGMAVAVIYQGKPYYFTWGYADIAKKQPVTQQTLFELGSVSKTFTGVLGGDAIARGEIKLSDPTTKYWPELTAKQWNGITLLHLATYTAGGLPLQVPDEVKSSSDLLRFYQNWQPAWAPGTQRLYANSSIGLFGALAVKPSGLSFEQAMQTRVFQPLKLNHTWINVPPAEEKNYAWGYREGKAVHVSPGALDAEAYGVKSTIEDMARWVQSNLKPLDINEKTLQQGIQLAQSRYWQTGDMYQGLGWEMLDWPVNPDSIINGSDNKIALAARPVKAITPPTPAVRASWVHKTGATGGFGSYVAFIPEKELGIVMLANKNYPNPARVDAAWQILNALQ
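AmpC (5.3 nM in the dispensed reagent) in 20 mM phosphate pH 7.0 with 0.01% (detergent screen) or 0.0001% Triton X-100 was preincubated with compounds for 15 min at room temperature. Nitrocefin was then added from an 800 uM solution, and hydrolysis was followed at 480 nm.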
CHX counter: counter-screen for Shiga toxin inhibitors: cycloheximide protein synthesis inhibition. cell reporter, cycloheximide protein synthesis inhibition counterscreen. hit rate 12% among 300,000. max response, %; in the data active means max response mostly above about 13%, no sharp cut-off; inactive means mostly below about 14%; further: read at 38.3 µM for the half of the compounds with a filed dose; 0% is about no effect
SARS PLP yeast: SARS-CoV PLP inhibition in yeast. S. cerevisiae expressing SARS-CoV PLpro, growth rescue. AID 485353. hit rate 0.19% among 330,000. Potency, µM (titrated, usually from 32.9 µM), without a hit: at the top dose activity, positive = growth rescue, most hits filed as activators; calls by dose curve; further: potency means the concentration at half of the fitted maximal effect; 0% is about no effect; nearly all actives have a fitted effect of over 55% in size
AMA1 RON2 block: AMA1-RON2 (P. falciparum) interaction inhibition. AlphaScreen AMA1-biotinylated RON2 peptide binding. Potency, µM (highest dose often 58.2 µM), without a hit: at the highest dose activity change, negative = inhibition, usual class: inhibitors. hit rate 0.2% among 360,000;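 further: potency means the concentration at half of the fitted maximal effect; 0% = vehicle wells and -100% = peptide control; nearly all actives have a fitted effect of over 45% in size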
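AMA1 (3D7) with his tag at 25 nM final met compounds first, then biotinylated RON2 peptide at 25 nM; detection used donor plus acceptor beads, 10 µg/mL apiece, read by AlphaScreen after 30 min at room temperature.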
AmpC no deterg: blocks E. coli AmpC beta-lactamase in detergent-free assay. AID 485341. hit rate 0.52% among 330,000. Potency, µM (top dose mostly 57.1 µM), for inactives: at the highest dose activity change, negative = inhibition, most hits filed as inhibitors. AmpC nitrocefin hydrolysis, absorbance 480 nm, 0.0001% Triton;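 further: potency means the concentration at half of the fitted maximal effect; plate controls were no compound for no effect and no enzyme for full effect; nearly all actives have a fitted effect of over 20% in size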
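20 mM phosphate pH 7.0 + 0.01% (detergent screen) or 0.0001% Triton X-100; 5.3 nM AmpC reagent; cpd preinc 15 min RT; nitrocefin (800 uM stock) to start; A480 q20 s × 4 min; Activity was normalised to no-enzyme and no-compound control wells.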
Active calls of the source: *; ? = inconclusive; nt = no result given; [ ] = dose if it differs, or a comment. This excerpt belongs to a sample that is enriched for hits. Unless noted, the call rests on the fitted dose curve; in most records, active means well fitted curve in the direction sought with a large enough effect; inconclusive means small, poorly fitted or top-dose-only effect, or another doubt; inactive means no such curve, though single readings can be large; an effect the other way counts as inactive or inconclusive.

SMILES	Shiga toxin inh	AmpC detergent	CHX counter	SARS PLP yeast	AMA1 RON2 block	AmpC no deterg
Nc1ccccc1SCc1csc(-c2ccc(Cl)cc2)n1	113*	-15%	44*	-8%	2%	0%
COc1ccc(N(CC(O)CN2CCOCC2)S(=O)(=O)c2ccccc2)cc1 (centres undefined)	18	-8%	-1	0%	14%	9%
CCOc1cc(/C=N/NC(=O)C(=O)NC2CC2)cc(Br)c1O	13	-5%	-4	13%	-18%	-10%
CCOC(=O)N1CCN(C(=O)CSc2nnc3[nH]c(=O)c(C)c(C)n23)CC1	nt	-7%	nt	nt	7%	-21%
N#C/C(=C\c1ccco1)C(=O)NCc1ccccc1	41*	?	35*	-1%	-10%	-30%[11.4 µM]
C/C(=N\Nc1nc(N)cc(Cl)n1)c1ccc(F)cc1	70*	1%	41*	-3%	97%	-26%
CCOC(=O)c1ccc(NC(=O)Cn2nnc(-c3ccccc3)n2)cc1	-27	1%	-2	0%	-2%	-8%
Cc1cc(-c2nnc(SCCC(=O)Nc3ccccc3)o2)no1	-12	0%	35*	-3%	24%	-22%
COc1cc2nc(N(CCN(C)C)C(=O)c3ccc(S(=O)(=O)N(C)CC4CCCO4)cc3)sc2cc1OC (centres undefined)	-6	?	-2	2%	7%	17%
O=C(CCC(=O)c1cccs1)OCC(=O)c1ccccc1	nt	nt	nt	0%	-19%	-15%
O=C(Nc1ccccc1)Nc1cccc(C(F)(F)F)c1	80*	-1%	30*	-5%	1%	-42%
O=C(NC(=S)NNC(=O)c1ccccc1O)c1ccccc1	55*	-4%	29	4%	-61%	-26%
CCOC(=O)C1CCCN(c2c(NCCN(CC)c3ccccc3)c(=O)c2=O)C1 (centres undefined)	8	3%	1	4%	-3%	22µM*
CCCCN1CCc2c([nH]c3c(C)cccc23)C1=O	69*	0%	42*	-2%	3%	-1%
C/C(=N\N1CCN(c2ccccc2)CC1)c1ccncc1	46*	?	22*	0%	-2%	-18%
S=C(NCCCN1CCOCC1)Nc1ccc(-c2nc3ccccc3[nH]2)cc1	38	-5%	28	-1%	-9%	-38%
CC(=O)Nc1cccc(OCC(=O)Nc2ccccc2)c1	114*	-2%	47*	-1%	6%	-29%
COc1ccc(NC(=O)c2sccc2C)cn1	89*	2%	43*	-2%	9%	-13%
CC(=O)c1ccc(NC(=O)C2CC(c3ccc(F)cc3)=NO2)cc1 (centres undefined)	1	4%	-1	2%	-4%	-16%
O=C(Nc1ccc(F)cc1)NC1CCCCC1	79*	1%	37*	-21%	2%	-31%
Cc1cc(C)n2nc(SCC(=O)N(CC(C)C)c3c(N)n(CC(C)C)c(=O)[nH]c3=O)nc2n1	-6	4%	-2	3%	1%	41%
O=C(NC(=S)Nc1ccc(N2CCCC2)cc1)c1ccccc1[N+](=O)[O-]	40*	-9%	13	14%	49%	-40%
CCN1CCC(N(Cc2ccc3c(c2)OCO3)C(=O)Nc2ccc(Br)c(C)c2)CC1	nt	-2%	nt	nt	nt	nt
CC(C)C(=O)Nc1ccc(C(=O)N2CCN(C(=O)c3ccco3)CC2)cc1	29	2%	-2	1%	nt	-16%
CC(=O)Nc1ccc(NC(=O)CSc2nc3ccccc3nc2N2CCC(C)CC2)cc1	36	-5%	19*	-1%	-9%	68%
SMILES	Shiga toxin inh	AmpC detergent	CHX counter	SARS PLP yeast	AMA1 RON2 block	AmpC no deterg
CCCCNS(=O)(=O)c1ccc2nc(SCC(=O)c3ccc(C#N)cc3)[nH]c2c1	5	?	-4	2%	36%	-38%
O=C(O)c1ccc(N/N=C/c2ccc(C(F)(F)F)cc2)cc1	24	-2%	23	-4%	5%	-26%
COc1ccc(O)c(/C=N/N2CCCCC2)c1	83*	-1%	54*	3%	-15%	-12%
O=C1NC(=O)C(=Cc2ccccc2[N+](=O)[O-])C(=O)N1	nt	nt	nt	nt	-5%	nt
O=C(Cn1ncc(Cl)c(Cl)c1=O)N1CCOCC1	38*	-3%	23*	2%	-8%	-41%
COc1cccc(C(O)c2nc(-c3cc4ccccc4o3)cs2)c1 (centres undefined)	nt	nt	nt	nt	-1%	nt
COC(=O)c1sc(NC(=O)/C=C/c2ccc(C)o2)nc1C	56*	-6%	33*	6%	8%	-21%
O=C(NN1CCOCC1)c1cccc(Br)c1	nt	nt	nt	nt	-9%	nt
S=c1[nH]nc(-c2ccccn2)n1/N=C/c1cccc2ccccc12	2	?	1	-12%	11%	-34%
CC1CC(CC(=O)NNc2nc(-c3ccccc3)cs2)C(=O)O1 (centres undefined)	-2	-4%	-4	1%	77%	-12%
COc1cc(/C=N/Nc2cccc(C)c2)cc(Br)c1O	28	-1%	2	-4%	-3%	32µM*
Cc1ccc(OCC(=O)Nc2cccc(O)c2)cc1C	79*	-2%	40*	?	-12%	-17%
CC(C)(C)NC(=O)C(=O)NNC(=O)c1ccc(C(C)(C)C)cc1	-3	1%	1	-8%	53%	-9%
CCN(CC)C(=O)C1CCCN(c2ncnc3onc(C)c23)C1 (centres undefined)	nt	13%	nt	nt	nt	nt
COc1cc(OC)c2c(=O)cc(-c3ccccc3)oc2c1	109*	8%	38*	-3%	-5%	127%
N/C(=N\OC(=O)c1cccs1)c1cccc(Br)c1	78*	1%	39*	-5%	0%	-18%
C/C(=N\Nc1ccccn1)c1cccs1	93*	2%	46*	8%	-10%	-22%
COCCN1C(=O)N[C@@H](c2ccccc2)C(C(C)=O)=C1C	-12	-9%	-1	-1%	-3%	-10%
O=C(COC(=O)c1nc(Cl)c(Cl)c(Cl)c1Cl)c1ccc[nH]1	nt	-3%	nt	-13%	0%	?
O=C(COc1ccccc1)NNC(=S)NC(=O)c1ccc(Cl)cc1Cl	-7	-3%	-2	-50%	100%	-13%
NC(=O)c1ccccc1NC(=O)Nc1ccccc1Cl	17	-5%	15	0%	-5%	-13%
COc1ccc(CCC(=O)Nc2ccc(-c3noc(-c4ccc(OC)c(OC)c4)n3)cc2)cc1	14	5%	11	1%	-5%	-18%
